Test [1] has as its target Cytochrome P450 2D6 (Homo sapiens) (UniProt P10635). The test is described as follows: Cytochrome P450 family 2 subfamily D member 6 (CYP2D6) small molecule antagonists: luciferase biochemical (cell-free) qHTS assay (AID 1645840; active means well fitted curve in the direction sought with a large enough effect in the repeat runs; an effect the other way counts as inactive or inconclusive; further: nearly all actives have a fitted effect of over 55% in size; further: potency means the concentration at half of the fitted maximal effect). The essentials:
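P450-Glo luminescent screen: recombinant CYP2D6 enzyme–proluciferin substrate mix preincubated with compound 10 min at room temperature, then NADPH regeneration added for 1 h at room temperature. Detection reagent added for 20 min; luciferin light read as relative luminescence units.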
(In general: Quantitative high-throughput screening tests each substance at several concentrations.)

Test [2] has as its target Cytochrome P450 2C9 (Homo sapiens) (UniProt P11712). The test is described as follows: Cytochrome P450 family 2 subfamily C member 9 (CYP2C9) small molecule antagonists: luciferase biochemical (cell-free) qHTS assay (AID 1645842; active means well fitted curve in the direction sought with a large enough effect in the repeat runs; an effect the other way counts as inactive or inconclusive; further: nearly all actives have a fitted effect of over 55% in size; further: potency means the concentration at half of the fitted maximal effect). The essentials: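 Luminescence, after 20 min with luciferin detection reagent, reflected CYP2C9 turnover during a 1 h NADPH-driven reaction at 37C. Enzyme-substrate mix contained 0.4% bovine serum albumin and was preincubated with compound 10 min at room temperature.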

Test [3] can be described thus: Primary qHTS for inhibitors of nuclear receptor binding SET domain protein 2 (NSD2) in an isogenic RCH-ACV NSD2 p.E1099K mutant (9B) (AID 1645876). Further: nearly all actives have a fitted effect of over 70% in size. Further: potency means the concentration at half of the fitted maximal effect.
Test [4] in a line: Primary qHTS for inhibitors of nuclear receptor binding SET domain protein 2 (NSD2) in an RCH-ACV wild type WT cells (2C) (AID 1645877). Further: nearly all actives have a fitted effect of over 70% in size. Further: potency means the concentration at half of the fitted maximal effect.
Test [5] in a line: Primary qHTS for small molecule stabilizers of the endoplasmic reticulum resident proteome: Secreted ER Calcium Modulated Protein (SERCaMP) assay (AID 1508630). The essentials: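 GLuc-SERCaMP-expressing SH-SY5Y cells, pretreated 16 h with compound, are challenged with thapsigargin to empty ER calcium stores; after 4 h, coelenterazine is added directly to the medium and luminescence is imaged.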

Several values for one entry are separate records, joined by “and”; a condition that tells them apart may be missing. Equal entries are not always repeated. Inconclusive results are not listed. Some structures have more than one record in an assay (separate samples or runs), and their calls can disagree. Activity calls are given as the source filed them. Unless noted, the call rests on the fitted dose curve; in most records, active means well fitted curve in the direction sought with a large enough effect; inconclusive means small, poorly fitted or top-dose-only effect, or another doubt; inactive means no such curve, though single readings can be large; an effect the other way counts as inactive or inconclusive.

Sequence of Cytochrome P450 2D6 (Homo sapiens) (P10635 whole entry, looked up): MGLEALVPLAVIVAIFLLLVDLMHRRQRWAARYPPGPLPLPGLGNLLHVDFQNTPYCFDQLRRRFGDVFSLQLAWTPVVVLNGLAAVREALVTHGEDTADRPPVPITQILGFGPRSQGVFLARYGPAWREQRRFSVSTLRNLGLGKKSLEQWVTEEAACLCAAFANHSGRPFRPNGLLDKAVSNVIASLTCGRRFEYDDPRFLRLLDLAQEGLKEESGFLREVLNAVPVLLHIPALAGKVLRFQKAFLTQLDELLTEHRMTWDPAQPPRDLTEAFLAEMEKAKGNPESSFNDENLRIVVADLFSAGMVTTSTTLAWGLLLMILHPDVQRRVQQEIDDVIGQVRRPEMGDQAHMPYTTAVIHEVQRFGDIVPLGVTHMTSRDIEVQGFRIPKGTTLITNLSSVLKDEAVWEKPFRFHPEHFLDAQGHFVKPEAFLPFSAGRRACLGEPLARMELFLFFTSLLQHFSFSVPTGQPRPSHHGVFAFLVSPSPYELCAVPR
Sequence of Cytochrome P450 2C9 (Homo sapiens) (P11712 whole entry, looked up): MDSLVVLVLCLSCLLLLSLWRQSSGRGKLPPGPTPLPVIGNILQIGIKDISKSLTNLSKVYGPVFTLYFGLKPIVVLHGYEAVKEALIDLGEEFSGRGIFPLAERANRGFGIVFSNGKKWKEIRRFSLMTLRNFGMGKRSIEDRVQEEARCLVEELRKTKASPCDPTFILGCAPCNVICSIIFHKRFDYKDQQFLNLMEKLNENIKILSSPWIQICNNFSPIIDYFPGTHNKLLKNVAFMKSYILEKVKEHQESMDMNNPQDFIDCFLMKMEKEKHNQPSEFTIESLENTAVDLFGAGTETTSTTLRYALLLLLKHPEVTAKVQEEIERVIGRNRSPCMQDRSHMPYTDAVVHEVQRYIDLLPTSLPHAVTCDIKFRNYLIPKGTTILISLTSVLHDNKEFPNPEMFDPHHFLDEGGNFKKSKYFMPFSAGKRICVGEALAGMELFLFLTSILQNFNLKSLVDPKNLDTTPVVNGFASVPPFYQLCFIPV

Consider `c1cc(OCCN2CCCCC2)cc(-c2n[nH]c3ccc(-c4ncn[nH]4)cc23)c1`, for which the Potency was 15.1 µM (active) in test [1], 16.6 µM (active) in test [3] and 13.2 µM (active) in test [4]. Also, the Potency result in test [2] was “inactive”.

In the case of `CN1CC(=O)N2C(Cc3c([nH]c4ccccc34)[C@H]2c2ccc3c(c2)OCO3)C1=O` (stereo not given in full), the Potency entry in test [5] was “inactive”.

As for `CC(C)(CO)[C@@H](O)C(=O)NCCC(=O)O`, the Potency result in test [3] was “inactive”.

As to `CN(C)CC[C@H](CSc1ccccc1)Nc1ccc(S(=O)(=O)NC(=O)c2ccc(N3CCN(Cc4ccccc4-c4ccc(Cl)cc4)CC3)cc2)cc1[N+](=O)[O-]`, in test [5], the Potency result was “inactive”. The Potency was 4.17 µM (active) in test [3] and 2.63 µM (active) in test [4].

For the compound `CCc1cccc(CC)c1NC(=O)N1Cc2[nH]nc(NC(=O)c3ccc(N4CCN(C)CC4)cc3)c2C1`, the Potency entry in test [5], in test [1] and in test [2] was “inactive” throughout. The Potency in test [3] was 817 nM (active) and 1.18 µM (active); in test [4], 409 nM (active) and 468 nM (active).

Take `CCCC1OC2C[C@@H]3[C@H]4CCC5=CC(=O)C=C[C@]5(C)[C@H]4C(O)C[C@]3(C)[C@]2(C(=O)CO)O1` (stereo not given in full): the Potency result in test [5] is “inactive”. For the same compound, in test [4], the Potency was 0.0053 µM (active).

Consider `CON(C)C(=O)N1N=C(c2cc(F)ccc2F)S[C@]1(CCCN)c1ccccc1`, for which the Potency result in test [5] is “inactive”.

On to `CN(C)c1ccc(-c2nc3ncc(Cl)c(N4CCN(CC(=O)Nc5nccs5)CC4)c3[nH]2)cc1`, for which the Potency entry in test [5] and in test [1] was “inactive” throughout. For the same compound, the Potency in test [2] was 0.536 µM (active).

On to `CN1CCN(c2ncc(-c3cc(Cl)cc(Cl)c3Cl)c(N)n2)CC1`, for which the Potency entry in test [5] was “inactive”. Further, in test [4], the Potency is 18.6 µM (active).

On to `CC1=C(CC(=O)O)c2cc(F)ccc2C1=Cc1ccc(S(C)=O)cc1` (stereo not given), for which the Potency entry in test [5] was “inactive”.

Regarding `Cc1cnc(Nc2cccc(CN3CCOCC3)c2)nc1Nc1cccc(S(=O)(=O)NC(C)(C)C)c1`, the Potency result in test [5] is “inactive”. For the same compound, the Potency was 15.1 µM (active) in test [1], 5.35 µM (active) in test [2], 0.515 µM (active) in test [3] and 0.515 µM (active) in test [4].

`CCNC(=O)Nc1ccc(Oc2ncnc(N)c2C=NOC)cc1Cl`: the Potency entry in test [5], in test [1] and in test [2] was “inactive” throughout.

Turning to `CC(C)CN(C[C@H](O)[C@H](Cc1ccccc1)NC(=O)O[C@H]1CCOC1)S(=O)(=O)c1ccc(N)cc1`, the Potency entry in test [5] is “inactive”.

In the case of `N#CC1(c2cccc(C(=O)Nc3cc(Oc4ccc5nc(NC(=O)C6CC6)sc5n4)ccc3F)c2Cl)CC1`, the Potency entry in test [5] is “inactive”. Besides, the Potency is 1.83 µM (active) and inactive in test [3]; 3.65 µM (active) and inactive in test [4].

For the compound `CCC(=C(CC)c1ccc(O)cc1)c1ccc(O)cc1`, the Potency entry in test [5] was “inactive”.

For the compound `NC[C@H]1O[C@H](O[C@@H]2[C@@H](O)[C@@H](O[C@H]3O[C@H](CO)[C@@H](O)[C@H](N)[C@@H]3O)[C@H](N)C[C@@H]2N)[C@H](O)[C@@H](O)[C@H]1O`, the Potency entry in test [3] and in test [4] was “inactive” throughout.

`CC1(C)[C@H]2CC[C@]3(C)[C@@H](C(=O)C=C4[C@@H]5C[C@@](C)(C(=O)O)CC[C@]5(C)CC[C@]43C)[C@@]2(C)CC[C@@H]1O`: in test [5], the Potency entry was “inactive”.

As for `COc1cc(C=CC(=O)O)ccc1O`, the Potency result in test [5] was “inactive”.

`N[C@@H](CC(=O)N1CCn2c(nnc2C(F)(F)F)C1)Cc1cc(F)c(F)cc1F`: the Potency result in test [5], in test [3] and in test [4] was “inactive” each time.

Consider `CCC(C)SSc1ncc[nH]1` (stereo not given), for which, in test [5], the Potency entry is “inactive”. The Potency is 9.34 µM (active) in test [3] and 8.33 µM (active) in test [4].

As to `Cc1[nH]c(C=C2C(=O)Nc3ccc(S(=O)(=O)N(C)c4cccc(Cl)c4)cc32)c(C)c1C(=O)N1CCN(C)CC1`, the Potency result in test [5] was “inactive”.

Take `COc1ccc(CCN(C)CCCOc2ccc(S(=O)(=O)c3[nH]c4ccccc4c3C(C)C)cc2)cc1OC`: the Potency entry in test [5] was “inactive”. Also, the Potency in test [3] is 13.2 µM (active); in test [4], 16.6 µM (active).

For the compound `COC(=O)N1CCN(Cc2cccc(NC(=O)Nc3ccc(C)nc3)c2F)CC1`, the Potency result in test [5] and in test [1] was “inactive” throughout.

On to `Cc1ccc(S(=O)(=O)OCC(=O)Nc2ccc(C(=O)O)c(O)c2)cc1`, for which the Potency result in test [3] and in test [4] was “inactive” in each case.

As to `O=S(=O)(O)c1ccc2cc(N=Nc3cc(S(=O)(=O)O)c4cccnc4c3O)ccc2c1`, the Potency result in test [5], in test [1], in test [2], in test [3] and in test [4] was “inactive” each time.

On to `CC1=C[C@@H]2[C@@H]([C@@H](O)C[C@@]3(C)[C@H]2C[C@@H](C)[C@]3(O)C(=O)CO)[C@@]2(C)Cc3cnn(-c4ccccc4)c3C=C12`, for which the Potency result in test [5] is “inactive”. For the same compound, the Potency in test [3] was 3.32 µM (active); in test [4], 0.0026 µM (active).

Regarding `NC1(C(=O)N[C@@H](CCO)c2ccc(Cl)cc2)CCN(c2ncnc3[nH]ccc23)CC1`, the Potency result in test [5] is “inactive”. In addition, the figures for the Potency in test [3] and in test [4] were 0.817 µM (active) and 2.35 µM (active), respectively.

`COc1cc2c(cc1OC)CC(=O)N(CCCN(C)C[C@H]1Cc3cc(OC)c(OC)cc31)CC2`: the Potency entry in test [5], in test [3] and in test [4] was “inactive” throughout.

`CCCCCCCCCCCCCCCC(=O)O[C@H]1[C@@H](O)[C@@H](O)[C@@H]([C@H](NC(=O)[C@@H]2C[C@@H](CCC)CN2C)[C@H](C)Cl)O[C@@H]1SC`: the Potency entry in test [5] and in test [4] was “inactive” each time.

For the origin of these results see PubChem BioAssay (NCATS).
